# Screens: PubChem, National Center for Advancing Translational Sciences (NCATS)
# An excerpt weighted towards active compounds, which were near 11% of everything screened.
# HttQ103 aggreg: mutant huntingtin aggregation inhibition | PC12 HttQ103-GFP aggregates, Acumen cytometry, 40 h | Potency, µM (doses to about 46.1 µM), without a hit: at the highest dose activity change, negative = inhibition, most hits filed as inhibitors | actives 1.1% (n = 220,000) | AID 1688; active = well fitted curve in the direction sought with a large enough effect; inconclusive = small, poorly fitted or top-dose-only effect, or another doubt; inactive = no such curve, though single readings can be large; an effect the other way counts as inactive or inconclusive; also: potency is read from the fitted curve at half-maximal effect; % is scaled to controls: 0 for no effect and ±100 for the full control effect; nearly all actives have a fitted effect of over 60% in size
#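 Compounds (qHTS titration) were added to PC12 cells expressing an ecdysone-driven HTT exon 1 Q103–GFP fusion after induction with 100 nM tebufenozide. Aggregate formation was measured as GFP objects in cell lysates.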
# PNC inhibitor: perinucleolar compartment assembly inhibition | PC3M PTB-GFP, PNC prevalence imaging, 16 h; active compounds read low | activity change (PNC), negative = inhibition, % at 10 µM | actives 3.1% (n = 140,000) | AID 2417;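 active = readout at or below -70, meaning at least 70% loss of cells showing the perinucleolar compartment, a nuclear body marking cancer cells; inconclusive = readout between -30 and a set limit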;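 also: plate controls were DMSO wells for no effect and camptothecin positive control wells for full effect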
#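 Compounds are pinned in duplicate onto adhered PC3M cells stably expressing GFP-tagged PTB and incubated 16 h at 37 C. Cells are then fixed, nuclei stained with Hoechst, and PNC-positive cells counted.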
# RGS12 GoLoco inh: blocks human Gai1 binding to RGS12 GoLoco peptide, red readout; P63096; Gai1:RGS12 GoLoco peptide FP, rhodamine, 10 min; Potency, µM (top dose mostly 61.6 µM), for the others: at the top dose activity, negative = inhibition, most hits filed as inhibitors; actives 0.44% (n = 230,000); AID 880; active = well fitted inhibition curve with a large enough effect, not every such curve was filed as active; inactive = no such curve, though single readings can be large or run the other way; also: potency is read from the fitted curve at half-maximal effect; % is scaled to controls: 0 for no effect and ±100 for the full control effect; nearly all actives have a fitted effect of over 30% in size
# Target sequence (P63096 whole entry, looked up): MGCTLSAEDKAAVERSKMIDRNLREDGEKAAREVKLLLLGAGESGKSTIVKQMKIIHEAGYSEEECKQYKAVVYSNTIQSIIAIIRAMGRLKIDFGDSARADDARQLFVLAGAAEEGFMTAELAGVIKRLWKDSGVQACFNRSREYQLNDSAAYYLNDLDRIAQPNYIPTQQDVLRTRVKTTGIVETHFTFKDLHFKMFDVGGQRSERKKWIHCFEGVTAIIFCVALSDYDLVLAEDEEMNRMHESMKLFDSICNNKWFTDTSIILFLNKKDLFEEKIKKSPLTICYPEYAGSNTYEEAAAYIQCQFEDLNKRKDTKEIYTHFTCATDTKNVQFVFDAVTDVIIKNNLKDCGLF
# HTT cytoprotect: cytoprotection in Huntington HTT-Q103 PC12 cell model; PC12 HTT-Q103 induced, cytoprotection, ATP luminescence, 40 h; Potency, µM (doses to about 56.4 µM), for the others: cytoprotection (ATP increase), usual class: activators; AID 1471; actives 0.14% (n = 230,000); active = well fitted curve in the direction sought with a large enough effect; inconclusive = small, poorly fitted or top-dose-only effect, or another doubt; inactive = no such curve, though single readings can be large; an effect the other way counts as inactive or inconclusive; also: potency is read from the fitted curve at half-maximal effect; % of control where 0% means no effect; nearly all actives have a fitted effect of over 45% in size
#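 Quantitative HTS on tebufenozide-induced (100 nM) PC12 cells expressing HTTQ103 exon 1–GFP; compounds tested as a concentration series; survival measured via cellular ATP.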
# ALDH1A1 block: inhibitors of human aldehyde dehydrogenase 1A1 | P00352 | Purified ALDH1A1, NADH fluorescence, propionaldehyde substrate | Potency, µM (series often up to 75.3 µM), inactives show top-dose activity, negative = inhibition, most hits filed as inhibitors | actives 7.3% (n = 220,000);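 also: potency is read from the fitted curve at half-maximal effect; plate controls were no enzyme wells and a reference inhibitor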
# HPGD inh: HPGD (human) dehydrogenase inhibition. Potency, µM, inactives show at the highest dose activity change, negative = inhibition, most hits filed as inhibitors. P15428. purified HPGD, NADH fluorescence kinetic, PGE2 substrate. actives 4.3% (n = 150,000); also: potency is read from the fitted curve at half-maximal effect; % is scaled to controls: 0 for no effect and ±100 for the full control effect
#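 20 nM HPGD preincubated 15 min at room temperature with compound in 50 mM Tris-HCl pH 8, 0.01% Tween 20. Started with 1 mM NAD+ and 30 uM prostaglandin E2; NADH fluorescence (360/450 nm) read 5 times over 30-s intervals, last minus first.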
# An asterisk follows results filed as active; ? = inconclusive; . = no result shown; [ ] = remark or other dose. Unless noted, calls follow the shape of the dose curve; as a rule, active = well fitted inhibition curve with a large enough effect (not every such curve was filed as active); inconclusive = small, poorly fitted or top-dose-only effect, or another doubt; inactive = no such curve, though single readings can be large or run the other way.
SMILES,HttQ103 aggreg,PNC inhibitor,RGS12 GoLoco inh,HTT cytoprotect,ALDH1A1 block,HPGD inh
[O-]/C(=C(\C(=S)NCc1ccccc1)[n+]1ccccc1)c1ccc(Cl)cc1,0.6%,.,27.9%,-5.3%[10 µM],8.91µM*,.
C=CCn1c(SCC(=O)Nc2sc(C)c(C)c2C(=O)OCC)nnc1-c1sc(N)nc1C,-4.6%,16.6,20.2%,-0.9%,14.1µM*,-7.5%
CCn1c(SCC#N)nc2ccccc2c1=O,7.9%[9.22 µM],.,11.4%,22.8%[10 µM],.,.
O=C(O)c1ccc(COc2ccc(CO)cc2Cl)cc1,-7.6%,21.4,-5.1%,-18.6%,14.6%,15.8µM*
CCCn1nc2cc(C(=O)N(CC)c3ccc(OC)cc3)ccc2c1OCC,5.1%,-12.5,3.9%,-24.5%,?,?
CCOC(=O)c1c(C)[nH]c(C(=O)N/N=C/c2ccc(Br)cc2)c1C,-22.3%,-112.6*,5.8%,-76.1%[10 µM],-5.2%,-15.5%
CC1CN(c2ccc(Oc3ccccc3)cc2)c2nc3c(c(=O)[nH]c(=O)n3C)n2C1 (stereo not given),13.2%,40.2,2.0%,-37.0%,-4.7%,35.5µM*
O=C(Cc1ccccc1)c1nnc(-c2ccccc2)o1,-11.1%,.,8.0%,-46.7%,8.91µM*,.
OCc1cc([C@@H](O)CNCCCCCCOCCCCc2ccccc2)ccc1O,.,.,7.3%,-92.7%,-3.2%,-6.4%
CC(C)OC(=O)CSc1nc(N)c(C#N)c(-c2cccs2)c1C#N,1.3%,33.0,4.3%,19.1%,?,-23.6%
COCCN1C(=O)N[C@@H](CCc2ccccc2)C(C(=O)OC)=C1C,.,.,10.4%,-2.1%,-5.8%,-5.5%
O=C(NCc1ccccc1)c1csc2c1CCCC2,-12.8%,.,-2.2%,-23.2%,-3.5%,.
COc1cc(NC(=O)c2cc3c(C)nc4ccccc4c3o2)cc(OC)c1OC,?,18.1,14.0%,-4.3%,11.1%,-11.0%
COC(=O)c1ccccc1C(=O)c1ccc(OCCN2CCCCC2)cc1,5.5%,.,.,3.1%,.,.
N#CCCn1c(=O)c(CCc2ccccc2)nc2cnc(Oc3cccc(Cl)c3)nc21,.,.,1.4%,5.4%,10µM*,0.2%
Cc1ccccc1C(=O)c1c[nH]c(C(=O)NCc2ccco2)c1,?,25.2,9.2%,-23.6%,20µM*,-17.4%
COc1ccc(NS(=O)(=O)c2cc(NC(=O)c3ccncc3)ccc2N2CCOCC2)cc1,8.4%,12.4,-8.1%,-7.6%[10 µM],3.2%,-12.4%
CC(C)(CSc1ccccn1)NS(=O)(=O)c1ccc(Cl)cc1,9.3%,-13.7,-2.6%,-7.7%[10 µM],10µM*,-8.1%
COc1ccc(NC(=O)CN2CCN(S(=O)(=O)c3ccc(C(C)C)cc3)CC2)cc1OC,29.6%,26.3,5.7%,0.8%,?,-7.5%
CC1(C)SC2C(NC(=O)C(C(=O)O)c3ccccc3)C(=O)N2C1C(=O)O (stereo not given),12.1%,.,2.3%,-70.0%,-3.6%,-1.8%
COc1cc(/C=C2/NC(=O)N(Cc3ccccc3F)C2=O)ccc1Oc1ccc([N+](=O)[O-])cn1,-29.9%,15.4,1.5%,.,0.224µM*,-8.2%
CC(=O)/C(=N/Nc1ccccc1[N+](=O)[O-])N1CCCc2ccccc21,11.2µM*,.,2.6%,.,.,.
N#CCC(=O)Nc1ncn(Cc2ccccc2Cl)n1,-12.3%,-81.3*,2.3%,-8.8%[0.074 µM],?,-3.4%
Cc1cccc(NC(=O)N[C@@H](C)C(=O)O)c1,16.0%[1.84 µM],-113.4*,-7.7%,16.1%,8.9%,-11.4%
C[C@H]1C2=C3C(C[C@H]4C(=O)N(c5ccccc5)C(=O)[C@H]4[C@H]3[C@@]3(Cc4ccccc4)C(=NCCc4c[nH]c5ccccc45)OC(=O)N3C2=O)[C@H]2C(=O)N(c3ccccc3)C(=O)[C@H]21 (stereo not given in full),.,.,3.8%,15.9%,1.0%,-15.2%
CCOc1ccc(CCNC(=O)CCS(=O)(=O)c2ccc(OC)cc2)cc1OCC,-17.9%,.,6.5%,-9.6%,0.6%,.
COc1ccc2nc(SCCN(C)C)[nH]c2c1,-6.8%[9.22 µM],.,8.5%,4.7%[10 µM],5.9%,.
Brc1cc2c(cc1Br)OCCOCCOCCOCCO2,-6.9%,.,1.7%,-34.9%,-8.9%,.
